The values below come from PubChem BioAssay (Tox21).

Several values for one entry are separate records, joined by “and”; a condition that tells them apart may be missing. Equal entries are not always repeated. Records with an inconclusive call do not appear. Some structures have more than one record in an assay (separate samples or runs), and their calls can disagree. Activity calls are given as the source filed them. Unless noted, calls come from the whole dose curve; as a rule, active = well fitted curve in the direction sought with a large enough effect in the repeat runs; inconclusive = weak or mixed curves; inactive = no such curve, though single readings can be large; an effect the other way counts as inactive or inconclusive.

Assay [1] is described as follows: qHTS assay for small molecules that induce genotoxicity in human embryonic kidney cells expressing luciferase-tagged ATAD5 (AID 651632). Note: nearly all actives have a fitted effect of over 15% in size. Note: potency is the fitted concentration of half-maximal effect. In short, it runs like this: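 Cells were seeded at 2,000 per well, dosed with compound, and incubated 16 hr at 37C in 5% CO2. Luciferase activity was then quantified after a 30 min room-temperature incubation with Amplite.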
Assay [2] is described as follows: qHTS assay for small molecule agonists of the p53 signaling pathway - cell viability (AID 651633; calls by dose curve; note: series mostly up to about 83 µM; nearly all actives have a fitted effect of over 30% in size). In short, it runs like this:
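p53RE-bla cells were treated with compound for 16 hours at 37 C. Cytotoxicity was then measured as CellTiter-Glo luminescence after 30 min at room temperature.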

Assay [3] in a line: qHTS assay for small molecules that induce genotoxicity in human embryonic kidney cells expressing luciferase-tagged ATAD5 - cell viability (AID 651634; calls by dose curve; note: nearly all actives have a fitted effect of over 25% in size). Summed up: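 Cells (HEK293T, luciferase-tagged ATAD5) are seeded at 2,000 per well, dosed with compound or DMSO vehicle, and incubated 15.5 hr at 37C and 5% CO2. CellTiter-Fluor is added for 30 min before fluorescence is measured.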
In general terms: qHTS replaces the single test concentration by a dilution series.

Assay [4] is described as follows: qHTS assay for small molecule disruptors of the mitochondrial membrane potential - cell viability (AID 720634; calls by dose curve;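 note: human HepG2 liver cancer cells; series mostly up to about 83 µM; nearly all actives have a fitted effect of over 20% in size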). In short, it runs like this: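 Cytotoxicity was measured by ATP quantitation in HepG2 wells that had first been treated with compound for 1 hr and stained with m-MPI dye; CellTiter-Glo incubation was 30 min at room temperature.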
A short description of assay [5]: qHTS assay for small molecule disruptors of the mitochondrial membrane potential (AID 720635). Note: potency is the fitted concentration of half-maximal effect. Summed up:
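HepG2 cells exposed to compound 1 hr at 37C, then Mito-MPS dye 30 min. Ratio read of aggregate (540/590 nm) versus monomer (490/535 nm) fluorescence.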

The nature of assay [6]: qHTS assay to test for compound auto fluorescence at 590 nm (red) in HepG2 cells (AID 720674). In short, it runs like this:
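HepG2 cells, 2,000 per well in MEM with 10% FBS, attached overnight at 37 C, then got 23 nL compound or DMSO. After 1 hr at 37 C, 5% CO2, red fluorescence was read at 540/590 nm against Rose Bengal sodium as reference.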

Assay [7] can be described thus: qHTS assay to test for compound auto fluorescence at 535 nm (green) in HepG2 cells (AID 720675).
Assay [8] can be described thus: qHTS assay to test for compound auto fluorescence at 460 nm (blue) in HEK293 cells (AID 720678). Summed up:
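Triamterene serves as the blue fluorophore standard. Compound signal at 405/460 nm is read in HEK293 wells (2,000 cells, 10% dialyzed FBS) after overnight treatment at 37C.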

A short description of assay [9]: qHTS assay to test for compound auto fluorescence at 590 nm (red) in HEK293 cells (AID 720679). Summed up: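 We plated HEK293 cells in 10% dialyzed FBS medium, let them adhere for 4-5 hr, then added 23 nL compound. Overnight at 37C and 5% CO2 preceded fluorescence measurement at 540/590nm.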
Assay [10] in a line: qHTS assay for small molecule agonists of the p53 signaling pathway (AID 651631; calls by dose curve; note: nearly all actives have a fitted effect of over 15% in size). In short, it runs like this:
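Testing took place in human colorectal HCT-116 cells with stable p53RE-driven beta-lactamase. After 16 h of compound exposure at 37 °C, a FRET substrate was added and fluorescence recorded 2 h later.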

As to `Nc1ccc(N)cc1`, the Potency is 29.8 µM (active) in assay [1]; 841 nM (active) and 5.47 µM (active) and 3.86 µM (active) in [5]. Also, the Potency result in assay [2], in assay [3] and in assay [4] was “inactive” throughout. Besides, the result in assay [6], in assay [7], in [8] and in assay [9] was inactive.
Regarding `C=C(C)C(=O)OCC(CC)CCCC` (configuration not stated), the Potency entry in assay [10], in assay [1], in assay [2] and in assay [3] was “inactive” each time. In addition, the call in [6], in [7], in [8] and in [9] was inactive.
`Oc1ccc(Cl)cc1`: the Potency result in assay [10], in assay [2] and in [3] was “inactive” throughout. Besides, the outcome in [6], in assay [7], in assay [8] and in [9] was inactive.
`Oc1c(Br)cc(Br)cc1Br`: the Potency result in [1], in [2], in assay [3] and in assay [4] was “inactive” in each case. The Potency in [5] is 48.7 µM (active) and 54.5 µM (active). The molecule was classed as inactive in [6], in assay [7], in [8] and in assay [9].
As for `CC[N+](=O)[O-]`, the Potency result in assay [10], in assay [1], in [2], in assay [3] and in [4] was “inactive” in each case. Also, the result in [6], in [7], in [8] and in assay [9] was inactive.
For `COc1cc(-c2ccc(N)c(OC)c2)ccc1N`, the Potency result in assay [10], in assay [1], in [2] and in assay [4] was “inactive” each time. Moreover, the molecule was called inactive in assay [6], in assay [7], in [8] and in assay [9].
Regarding `C/C=C/c1ccc2c(c1)OCO2`, the Potency result in assay [10], in [2], in assay [3] and in assay [4] was “inactive” each time. Moreover, the Potency in assay [5] was 62.3 µM (active). For the same molecule, the molecule was classed as inactive in [6], in [7], in assay [8] and in assay [9].
Take `CNc1cnn(-c2cccc(C(F)(F)F)c2)c(=O)c1Cl`: the Potency result in [10], in [2], in assay [3], in assay [4] and in assay [5] was “inactive” each time. Besides, the result in [6], in [7], in assay [8] and in assay [9] was inactive.
On to `CCNc1nc(Cl)nc(NC(C)C)n1`, for which the Potency entry in assay [10], in assay [1], in [2] and in assay [3] was “inactive” throughout. Further, the call in assay [6], in assay [7], in assay [8] and in [9] was inactive.
With `CN1C(=O)CCS(=O)(=O)C1c1ccc(Cl)cc1` (configuration not stated), the Potency entry in assay [1], in assay [3], in [4] and in assay [5] was “inactive” throughout. In addition, the result in [6], in [7], in [8] and in assay [9] was inactive.
As to `C[C@H]1C(=O)O[C@@H]2CCN3CC=C(COC(=O)[C@](C)(O)[C@]1(C)O)[C@H]23`, the Potency entry in assay [10], in assay [1], in assay [2] and in [3] was “inactive” each time. The molecule was called inactive in assay [6], in [7], in assay [8] and in assay [9].
With `O=P1(NCCCl)OCCCN1CCCl` (configuration not stated), the Potency entry in assay [1], in [3], in assay [4] and in assay [5] was “inactive” throughout. The molecule was called inactive in [6], in [7], in assay [8] and in assay [9].
Regarding `NNc1ccccc1`, the Potency entry in assay [1], in assay [2], in assay [4] and in [5] was “inactive” each time. In addition, the molecule was called inactive in assay [6], in assay [7], in assay [8] and in [9].
As to `O=S(=O)(O)OOS(=O)(=O)O`, the Potency entry in assay [1], in assay [2] and in assay [3] was “inactive” in each case. Further, the result in assay [6], in assay [7], in assay [8] and in [9] was inactive.
On to `Sc1ccccc1`, for which the Potency result in assay [1], in assay [2], in assay [3], in [4] and in assay [5] was “inactive” in each case. Further, the outcome in [6], in assay [7], in assay [8] and in assay [9] was inactive.
For `CC(=O)/C=C/c1ccccc1`, the Potency result in assay [1], in assay [2], in assay [3], in assay [4] and in assay [5] was “inactive” throughout. Further, the molecule was classed as inactive in [6], in assay [7], in [8] and in [9].
For `Cc1cccc(N)c1C`, the Potency result in assay [10], in assay [1], in assay [2], in assay [3] and in assay [4] was “inactive” throughout. The molecule was called inactive in assay [6], in assay [7], in assay [8] and in assay [9].
Regarding `Cc1cccc(N)c1`, the Potency result in assay [1], in [2], in assay [3], in assay [4] and in assay [5] was “inactive” in each case. The result in [6], in assay [7], in assay [8] and in [9] was inactive.
As for `O=[N+]([O-])c1ccc(Cl)c(Cl)c1`, the Potency result in assay [1], in [2], in [3], in [4] and in [5] was “inactive” in each case. Further, the outcome in assay [6], in assay [7], in assay [8] and in [9] was inactive.
As to `CC12CC1(C)C(=O)N(c1cc(Cl)cc(Cl)c1)C2=O` (configuration not stated), the Potency result in assay [1], in assay [2] and in [3] was “inactive” throughout. Further, the result in assay [6], in [7], in [8] and in assay [9] was inactive.
As to `O=C(O)Cc1ccccc1`, the Potency entry in assay [1], in assay [2], in assay [3], in [4] and in assay [5] was “inactive” in each case. Moreover, the molecule was called inactive in assay [6], in assay [7], in assay [8] and in [9].
Consider `C=CC(=O)OCC(CC)CCCC` (configuration not stated), for which the Potency entry in assay [10], in assay [2], in assay [4] and in [5] was “inactive” throughout. Besides, the outcome in [6], in assay [7], in assay [8] and in [9] was inactive.
For the molecule `ClC(Cl)c1ccccc1`, the Potency entry in [1], in assay [2], in assay [3], in assay [4] and in assay [5] was “inactive” each time. Also, the call in [6], in assay [7], in assay [8] and in assay [9] was inactive.
As for `OCCCCO`, the Potency entry in assay [10], in assay [2], in [3], in assay [4] and in [5] was “inactive” in each case. For the same molecule, the molecule was classed as inactive in assay [6], in assay [7], in assay [8] and in assay [9].
